The source of these data is article PMC11062922 (Nature Chemical Biology, 2023).

Each structure is given as a SMILES string. Where two headings read alike, the source gives them in different places.

What all share (design): species or system human, MV4-11 + K-562 + COLO205 + SK-N-BE2 + OVCAR-8
One experiment concerns ADCK3. Particulars: read-out: apparent Kd, n = 1.
The test system of the next experiment is ADRBK1. Conditions: read-out: apparent Kd; compound concentrations: 100 nM and 1000 nM (sheet 'Samples'), CATDS: 4.7657416287883198E-2; n = 1.
The next experiment deals with AKT1. Conditions: read-out: apparent Kd, compound concentrations: 100 nM and 1000 nM (sheet 'Samples'), n = 1.
The next experiment concerns CSNK1A1. Particulars: read-out: apparent Kd; compound concentrations: 100 nM and 1000 nM (sheet 'Samples'), CATDS: 4.27416149593133E-2; n = 1.
Another experiment has as its system DYRK1A. Particulars: read-out: apparent Kd; compound concentrations: 100 nM and 1000 nM (sheet 'Samples'), CATDS: 4.0227920038392803E-2; n = 1.
Another experiment concerns ILK. Particulars: read-out: apparent Kd; compound concentrations: 100 nM and 1000 nM (sheet 'Samples'), CATDS: 5.1421329598879802E-2; n = 1.
The next experiment relates to MAP2K2. Particulars: read-out: apparent Kd, compound concentrations: 100 nM and 1000 nM (sheet 'Samples'), n = 1.
In another experiment the test system is MAP3K1. Particulars: read-out: apparent Kd; compound concentrations: 100 nM and 1000 nM (sheet 'Samples'), CATDS: 4.18687434788882E-2; n = 1.
The next experiment deals with MDN1. Conditions: read-out: apparent Kd; compound concentrations: 100 nM and 1000 nM (sheet 'Samples'), CATDS: 4.35192896952597E-2; n = 1.
For a further experiment, the system named is NNT. Conditions: read-out: apparent Kd; compound concentrations: 100 nM and 1000 nM (sheet 'Samples'), CATDS: 0.130086313463294; n = 1.
For a further experiment, the system named is NQO1. Particulars: read-out: apparent Kd, compound concentrations: 100 nM and 1000 nM (sheet 'Samples'), n = 1.
For a further experiment, the system named is PIK3C3. Conditions: read-out: apparent Kd, n = 1.
Another experiment has as its system PLK1. Particulars: read-out: apparent Kd; compound concentrations: 100 nM and 1000 nM (sheet 'Samples'), CATDS: 0.280824965441342; n = 1.
In the next experiment the test system is PSMC3. Conditions: read-out: apparent Kd; compound concentrations: 100 nM and 1000 nM (sheet 'Samples'), CATDS: 4.0647702260791799E-2; n = 1.
The subject of a further experiment is RIOK2. Conditions: read-out: apparent Kd; compound concentrations: 100 nM and 1000 nM (sheet 'Samples'), CATDS: 4.4447834501145103E-2; n = 1.
The test system of a further experiment is SMG1. Particulars: read-out: apparent Kd; compound concentrations: 100 nM and 1000 nM (sheet 'Samples'), CATDS: 4.1869296169603699E-2; n = 1.
The test system of a further experiment is STK10. Conditions: read-out: apparent Kd; compound concentrations: 100 nM and 1000 nM (sheet 'Samples'), CATDS: 4.6875467745806497E-2; n = 1.
Another experiment has as its system VDAC3. Particulars: read-out: apparent Kd; compound concentrations: 100 nM and 1000 nM (sheet 'Samples'), CATDS: 0.150958833754439; n = 1.
Another experiment relates to PIK3CD. Particulars: read-out: apparent Kd; compound concentrations:100 nM and 1000 nM (sheet 'Samples'); n = 1.
The next experiment has as its system TAOK1. Conditions: read-out: apparent Kd; compound concentrations:100 nM and 1000 nM (sheet 'Samples'); n = 1.
The subject of the next experiment is AKT3. Particulars: read-out: apparent Kd, compound concentrations: 100 nM and 1000 nM (sheet 'Samples'), n = 1.
The test system of another experiment is CDK13. Conditions: read-out: apparent Kd; compound concentrations: 100 nM and 1000 nM (sheet 'Samples'), CATDS: 0.20413342280503199; n = 1.
Another experiment relates to MAP2K5. Particulars: read-out: apparent Kd; compound concentrations: 100 nM and 1000 nM (sheet 'Samples'), CATDS: 0.16534591084459199; n = 1.
The next experiment deals with TNK1. Conditions: read-out: apparent Kd; compound concentrations: 100 nM and 1000 nM (sheet 'Samples'), CATDS: 0.23807616191270001; n = 1.
A further experiment deals with BTK. Conditions: read-out: apparent Kd; compound concentrations: 100 nM and 1000 nM (sheet 'Samples'), CATDS: 0.33731493843611998; n = 1.
Another experiment deals with JAK2. Conditions: read-out: apparent Kd; compound concentrations:100 nM and 1000 nM (sheet 'Samples'); n = 1.
The test system of a further experiment is TEC. Particulars: read-out: apparent Kd; compound concentrations:100 nM and 1000 nM (sheet 'Samples'); n = 1.
For a further experiment, the system named is ZAK. Particulars: read-out: apparent Kd; compound concentrations:100 nM and 1000 nM (sheet 'Samples'); n = 1.
The next experiment relates to ADCK1. Conditions: read-out: apparent Kd; compound concentrations: 100 nM and 1000 nM (sheet 'Samples'), CATDS: 0.14545775949077999; n = 1.
A further experiment deals with CAMK4. Conditions: read-out: apparent Kd; compound concentrations: 100 nM and 1000 nM (sheet 'Samples'), CATDS: 0.15107138054909999; n = 1.
The test system of another experiment is FLT3. Particulars: read-out: apparent Kd; compound concentrations: 100 nM and 1000 nM (sheet 'Samples'), CATDS: 0.830735386752396; n = 1.
Another experiment relates to PDGFRB. Particulars: read-out: apparent Kd; compound concentrations: 100 nM and 1000 nM (sheet 'Samples'), CATDS: 0.32052418925239901; n = 1.
The mark [1] stands for this setting: compound concentrations:100 nM and 1000 nM (sheet 'Samples').

As to `C[C@@H](Oc1cc(-n2cnc3ccc(OC[C@@H](O)CO)cc32)sc1C(N)=O)c1ccccc1Cl` [GSK978744A], the potency estimated from few doses with ADCK3 (compound concentrations: 100 nM and 1000 nM (sheet 'Samples'), CATDS: 5.9783524932330002E-2) is 0.691 µM; with ADRBK1 it was 1.3 µM; with AKT1 (CATDS: 4.0938746042506198E-2), 2.16 µM; in the experiment with CSNK1A1, 1.86 µM; with DYRK1A it was 2.31 µM; in the experiment with ILK, 1.04 µM. For the same compound, the potency estimated from few doses in the experiment with MAP2K2 (CATDS: 0.12895351362438101) is 0.124 µM; in the experiment on MAP3K1, 2 µM; in the experiment on MDN1, 1.74 µM; in the experiment with NNT, 0.122 µM; with NQO1 (CATDS: 0.14484490381839699), 0.0998 µM; in the experiment on PIK3C3 (compound concentrations: 100 nM and 1000 nM (sheet 'Samples'), CATDS: 4.45420285121335E-2) it was 1.62 µM. The potency estimated from few doses in the experiment on PLK1 is 0.0353 µM; with PSMC3, 2.22 µM; in the experiment with RIOK2, 1.63 µM; with SMG1, 1.99 µM; with STK10, 1.37 µM; with VDAC3 it was 0.0928 µM.
`COc1cc2ncn(-c3cc(OCC4CCCCC4)c(C(N)=O)s3)c2cc1OC` [GSK204559A]: the values for the potency estimated from few doses with ADCK3 (setting [1]), in the experiment with PIK3CD and in the experiment with TAOK1 were 1.06 µM, 0.19 µM and 1.46 µM, respectively.
Turning to `CNC(=O)c1cncc(/C=C/c2ccccc2Cl)c1` [GW445017X], in the experiment on ADCK3 (compound concentrations: 100 nM and 1000 nM (sheet 'Samples'), CATDS: 1), the potency estimated from few doses was 0.747 µM.
As for `Cc1ccc(C)c(NC(=O)NC2CCN(c3ccnc(Nc4ccc(F)cc4)n3)C2)c1` (centres unmarked) [GSK1379720A], the potency estimated from few doses in the experiment with ADCK3 (compound concentrations: 100 nM and 1000 nM (sheet 'Samples'), CATDS: 0.42611261301479197) is 0.388 µM; in the experiment on AKT3 (CATDS: 0.236310491034597), 1.13 µM; with CDK13, 1.63 µM; with NQO1 (CATDS: 0.22110563940730901), 1.33 µM.
In the case of `COc1cc2nccc(Nc3cccc(Oc4ccccc4)c3)c2cc1OC.Cl` [GW284543A], the potency estimated from few doses in the experiment on ADCK3 (compound concentrations: 100 nM and 1000 nM (sheet 'Samples'), CATDS: 0.252282452250228) is 0.949 µM; with AKT3 (CATDS: 0.185918724063731), 1.71 µM; with MAP2K5 it was 2.26 µM; in the experiment on NQO1 (CATDS: 0.18486916507509299), 1.73 µM; in the experiment with TNK1, 1.05 µM.
As to `C=CC(=O)Nc1cc(-n2c(=O)ccc3cnc4ccc(-c5ccc(NS(C)(=O)=O)cc5)cc4c32)ccc1C` [BMX-IN-1], the potency estimated from few doses in the experiment on ADCK3 (setting [1]) is 1.16 µM; with BTK it was 0.186 µM; in the experiment with JAK2 it was 0.466 µM; with PIK3C3 (setting [1]), 1.53 µM; in the experiment on TEC, 0.54 µM; with ZAK it was 0.782 µM.
`COc1cc(Nc2ncc(-c3ccccc3)o2)cc(OC)c1` [GW631581B]: the potency estimated from few doses in the experiment with ADCK1 is 1.65 µM; in the experiment on CAMK4, 1.41 µM; in the experiment on FLT3, 0.00816 µM; in the experiment on MAP2K2 (CATDS: 0.139234608718731), 2.01 µM; with PDGFRB it was 0.0854 µM.
Turning to `FC(F)(F)c1ccc(-c2nn3ncccc3c2-c2ccnc(Nc3ccc(Cl)c(C(F)(F)F)c3)n2)cc1` [GW829350X], the potency estimated from few doses in the experiment on ADCK3 (compound concentrations: 100 nM and 1000 nM (sheet 'Samples'), CATDS: 0.67916876553854699) is 0.727 µM; in the experiment with AKT1 (CATDS: 0.39563035574495098), 2.35 µM.
